# Hits are enriched below; roughly 11% of the tested compounds scored in any of these assays.
# USP17 block = inhibitors of human USP17 deubiquitinase. A8MUK1. purified USP17, Ub-rhodamine cleavage fluorescence, 3 h. inhibition, % at 50 µM. 6.5% of 47,000 active. AID 1645855
# Target sequence (A8MUK1 whole entry, looked up): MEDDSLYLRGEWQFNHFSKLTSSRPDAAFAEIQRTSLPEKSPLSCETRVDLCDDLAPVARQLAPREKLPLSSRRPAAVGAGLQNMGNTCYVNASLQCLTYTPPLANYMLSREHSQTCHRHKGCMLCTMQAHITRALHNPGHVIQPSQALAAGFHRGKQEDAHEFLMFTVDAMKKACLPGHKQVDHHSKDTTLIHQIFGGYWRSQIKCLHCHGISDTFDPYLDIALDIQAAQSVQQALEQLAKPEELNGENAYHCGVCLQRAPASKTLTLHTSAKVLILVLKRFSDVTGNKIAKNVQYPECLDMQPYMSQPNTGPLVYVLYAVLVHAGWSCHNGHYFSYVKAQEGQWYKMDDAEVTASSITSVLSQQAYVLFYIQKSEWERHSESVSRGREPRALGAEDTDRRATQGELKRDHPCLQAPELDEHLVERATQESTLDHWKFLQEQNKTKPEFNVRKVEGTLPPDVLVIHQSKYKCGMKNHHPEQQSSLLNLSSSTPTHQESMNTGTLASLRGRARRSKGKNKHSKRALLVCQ
# USP30 inh = human USP30 deubiquitinase inhibition | Q70CQ3 | purified USP30, Ub-rhodamine cleavage fluorescence | inhibition, % at 25 µM | 5.3% of 47,000 active
# USP28 block = blocks human USP28 ubiquitin-rhodamine cleavage; Q96RU2; purified USP28, Ub-rhodamine cleavage fluorescence, 30 min; inhibition, % at 25 µM; 3% of 47,000 active
# OTUD3 inh = inhibitors of human OTUD3 deubiquitinase | Q5T2D3 | purified OTUD3, Ub-rhodamine fluorescence, 2 h | inhibition, % at 25 µM | 0.7% of 47,000 active | AID 1645858
# * = called active by the depositor; nt = no result shown. Rule as the data show it: active = inhibition above about 30%; inactive = the rest.
SMILES,USP17 block,USP30 inh,USP28 block,OTUD3 inh
Cc1ccc(-c2nnc(-c3occc3C)o2)cc1,17,-9,12,10
CCc1nc(CN2CCN(C3CCOCC3)CC(C(N)=O)C2)c(C)[nH]1 (configuration not stated),0,11,-1,-6
CN(C)c1cc(-n2cnc(C(=O)NCc3cccc(Cl)c3)c2)ncn1,42*,26,9,9
CNc1cc(C2CCCN(C(=O)c3cc4c([nH]c3=O)CCC4)C2)ccn1 (configuration not stated),-1,-17,-1,1
O=C(/C=C\c1ccc(Cl)cc1)c1cccc(C(F)(F)F)c1,9,20,-1,8
O=C(CN1C(=O)c2cccc3cccc1c23)NCCSCc1ccc(Cl)c(Cl)c1,-3,0,-2,8
CCOc1cccc(CNc2nc3ccncc3n(Cc3ccccc3)c2=O)c1,28,36*,-15,-12
COc1ccc(OC)c(NC(=O)C2=C(C)Nc3ncnn3C2c2ccccc2OCc2ccc(C)cc2)c1 (configuration not stated),58*,-20,-3,-5
Cc1nc(C2CCCN2Cc2ccc(C)s2)n[nH]1 (configuration not stated),20,-51,-17,-11
CC(C)Cn1c(N2CCNCC2)nc2c1c(=O)[nH]c(=O)n2C,10,47*,14,14
CN1C(=O)CCc2cc(NC(=O)c3cc4ccccc4[nH]3)ccc21,33*,-88,-32,-32
COc1cc(CCNC(=O)Cc2cccc(Br)c2)ccc1OCc1ccccc1,23,48*,24,24
CCC(C(=O)C(C)C(O)C(C)CCc1ccc(C)c(O)c1C(=O)O)C1OC(CC)(C2CCC(O)(CC)C(C)O2)CC1C (configuration not stated),63*,55*,41*,32*
COc1ccccc1Nc1ncc(C(=O)NCc2ccc(F)cc2)c2ccccc12,35*,-29,-4,-2
CCCCC/C=C/C=C/C(=O)OC1C(O)CC(c2ccc3c(c2O)C(=O)c2c(O)cc4cc(C)cc(O)c4c2C3=O)OC1C (configuration not stated),88*,26,36*,25
Cc1ccc(CNC(=O)CCc2nnc3c(=O)n(-c4cc(C)cc(C)c4)ccn23)cc1,24,-6,7,17
O=C(Cn1c(=O)c2ccccc2c2ccccc21)Nc1ccc2c(c1)OCO2,53*,82*,31*,33*
O=C(c1ccc2c(c1)N(Cc1ccc(F)cc1)C(=O)c1ccccc1S2=O)N1CCN(c2ccccn2)CC1 (configuration not stated),16,40*,26,-1
COc1ccc(-c2cc(-c3nnc(COC(=O)CC4CCCC4)o3)c3ccccc3n2)cc1OC,3,-48,-4,-4
COCCOC(=O)C1=C(C)Nc2nc3ccccc3n2C1c1cc(OC)c(OC)c(OC)c1 (configuration not stated),34*,7,2,6
COc1cccc(CNC(=O)[C@H](C)NC(=O)N2CCn3c2nc2ccccc23)c1,-22,-1,-7,-10
O=C(Nc1ccc(Cl)cc1F)c1cc(-c2ccncc2)n[nH]1,67*,74*,25,8
O=C(Nc1ccc(F)c(Cl)c1)c1ccc(N2CCCCS2(=O)=O)cc1Cl,3,0,52*,-9
Cc1ccc(-c2cc(C(=O)Nc3ccc4c(c3)OCCO4)c3ccccc3n2)o1,39*,-41,7,8
O=C(Nc1cc(-c2ccccn2)no1)c1ccccc1F,11,6,21,7
SMILES,USP17 block,USP30 inh,USP28 block,OTUD3 inh
NC(=O)Cc1nc2ccccc2n1CC(O)COCc1ccccc1 (configuration not stated),1,-24,-1,-1
O=C(CC1Oc2ccccc2NC1=O)Nc1ccccc1Br (configuration not stated),59*,-16,-7,-19
COc1ccc(CCNC(=O)Cn2cncn2)cc1OC,-2,4,-8,-2
COc1ccc(CNC(=O)C2COc3ccc(OC)cc3C2)cc1 (configuration not stated),34*,0,21,7
COc1ccc2nc(Nc3nc(-c4cnc(N5CCCC5)nc4C)cc(=O)[nH]3)nc(C)c2c1,-7,-10,-5,-1
N#Cc1cn2c(nc1-c1ccc(Cl)cc1)nc1ccccc12,94*,77*,71*,61*
Cc1cc2nc(N3CCCCC3C)c3ccccc3n2n1 (configuration not stated),-29,-8,-5,-2
CC(Sc1nnc(-c2ccccc2Br)o1)C(=O)Nc1cccc(Cl)c1 (configuration not stated),22,43*,23,23
Cc1ccc(NC(=O)c2cccc(N)c2)cc1,0,-5,5,0
O=C(NCc1ccc2c(c1)OCO2)c1cn2cc(Cl)ccc2n1,47*,29,-18,-4
Cc1cccc(NC(=O)c2cc(-c3ccc(C)c(C)c3O)n[nH]2)c1,88*,76*,28,9
CC1=CC(=O)C(C2=C(O)C(=O)C(C)=CC2=O)=C(O)C1=O,94*,20,46*,36*
CCOc1ccc(-n2nnnc2CNS(=O)(=O)c2ccc(Cl)cc2)cc1,nt,28,15,15
COc1cccc(-c2cccc([C@H]3C[C@@H](NC(C)=O)[C@@H]4CCC[C@H]4O3)c2)c1,2,10,4,8
O=C(NCc1ccco1)c1ccc2c(c1)N(Cc1cccc(Cl)c1)C(=O)c1ccccc1S2,38*,-27,12,18
Cc1ccc(C)c(NC(=O)CCc2c(C)nn(-c3cc(N(C)C)ncn3)c2C)c1,17,31*,0,4
COc1cc2[nH]c(=O)n(Cc3ccc(C(=O)NCc4ccco4)cc3)c(=O)c2cc1OC,0,11,0,13
Cc1cccc(NCc2cc(=O)n3cc(C)ccc3n2)c1,46*,7,26,1
CCOC(=O)c1oc2ccccc2c1NC(=O)COC(=O)c1cc(=O)[nH]c2ccccc12,-10,0,0,-1
Cc1ccc(S(=O)(=O)N2CCCCC2)cc1NC(=O)Cc1cccc(F)c1,-9,-4,60*,-3
O=C(Cc1ccc(Cl)cc1)N1CCC2(C1)C(=O)Nc1ccccc12 (configuration not stated),-11,-21,-12,-8
CCc1nnc(NC(=O)c2nnn(-c3ccccc3Cl)c2C)s1,11,37*,60*,17
